Drawing on PubChem BioAssay (EPA / NIEHS), this text covers outcome and AC50 for six molecules.

Assay [1] in a line: ATG_GLI_CIS: Attagene CIS-FACTORIAL HepG2 Assay for human Zinc Finger Protein GLI1 (AID 2282945). The settings on record: HepG2, Attagene cis-factorial reporter mRNA, GLI element; actives raise or lower the signal. The gist of the method:
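HepG2 cells transiently transfected with cis-promoter multiplexed reporter units report endogenous transcription factor activity. After 24 h chemical exposure, reporter mRNA was quantified by RT-PCR, 6-FAM labelling, HpaI digestion and capillary electrophoresis, with bidirectional fitting against DMSO.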

A short description of assay [2]: ATG_GRE_CIS: Attagene CIS-FACTORIAL HepG2 Assay for human Glucocorticoid Response Elements (GRE) (AID 2282947). The settings on record: HepG2 GRE cis-reporter, Attagene multiplex mRNA; actives raise or lower the signal. The gist of the method: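 HepG2, transient cis-reporter transfection, 24 h. Reporter mRNA: RT-PCR then CE, fluorescence. Fit both directions vs DMSO.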

The nature of assay [3]: ATG_ISRE_CIS: Attagene CIS-FACTORIAL HepG2 Assay for human Interferon Regulatory Factor 1 (IRF1) binding to an Interferon-Stimulated Response Element (ISRE) (AID 2282948). The settings on record: HepG2 ISRE cis-reporter (Attagene), mRNA transcription readout; actives raise or lower the signal. The gist of the method: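 Read-out: fluorescent RT-PCR products resolved by capillary electrophoresis, reporting endogenous transcription factor activity via ISRE-driven reporter mRNA in transfected HepG2 cells dosed for 24 h; gain or loss fitted relative to DMSO.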

Assay [4] in a line: ATG_M_32_CIS: Attagene CIS-FACTORIAL HepG2 Assay for M32 Transcription Factor (Internal Marker) (AID 2282949).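 Also: background control marker of the multiplexed CIS panel rather than a real target.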 The settings on record: HepG2 Attagene cis-factorial M32 reporter, mRNA; actives raise or lower the signal. The gist of the method:
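Using DMSO as baseline, bidirectional curve fits were applied to reporter mRNA signals. These came from transiently transfected HepG2 cells exposed for 24 h, with RNA analysed by RT-PCR, FAM primer extension, HpaI digestion and CE.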

Assay [5] in a line: ATG_M_06_CIS: Attagene CIS-FACTORIAL HepG2 Assay for M06 Transcription Factor (Internal Marker) (AID 2282950). The settings on record: HepG2 Attagene CIS-FACTORIAL M06 internal marker reporter; actives raise or lower the signal. The gist of the method:
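Serves as a background control readout. Transfected HepG2 exposed to compounds for 24 h, then reporter transcripts quantified by fluorescent RT-PCR and capillary electrophoresis. Both directions fitted against DMSO baseline.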

In assay [6] the target is Hepatocyte nuclear factor 6 (Homo sapiens) (UniProt Q9UBC0). Nature of the assay: ATG_HNF6_CIS: Attagene CIS-FACTORIAL HepG2 Assay for human Hepatocyte Nuclear Factor 6 (HNF6) (AID 2282952). The settings on record: HepG2 Attagene cis-factorial HNF6 reporter transcription; actives raise or lower the signal. The gist of the method: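 Endogenous factor activity read in transiently transfected HepG2 via promoter-regulated reporter transcripts. RNA harvested 24 h post-dosing, reverse-transcribed, PCR-amplified, FAM-labelled, HpaI-digested and resolved by capillary electrophoresis; fitted in both directions against DMSO.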

Assay [7] deals with Heat shock factor protein 1 (Homo sapiens) (UniProt Q00613). In words: ATG_HSE_CIS: Attagene CIS-FACTORIAL HepG2 Assay for human Heat Shock Transcription Factor 1 (HSE) (AID 2282953). The settings on record: HepG2 HSE cis-reporter, Attagene RNA transcription; actives raise or lower the signal. The essentials:
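Endogenous transcription factor activity in transiently transfected HepG2, read as reporter mRNA by RT-PCR with fluorescent capillary electrophoresis after 24 h. Gain or loss of signal fitted versus DMSO baseline.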

The nature of assay [8]: ATG_PBREM_CIS: Attagene CIS-FACTORIAL HepG2 Assay for human Phenobarbital-responsive Enhancer Module (PBREM) (AID 2282955). The settings on record: HepG2 PBREM cis-reporter, Attagene multiplexed transcription; actives raise or lower the signal. The essentials: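 Readout: reporter mRNA, fluorescent RT-PCR fragments separated by capillary electrophoresis. System: HepG2 transiently transfected with cis-regulated reporter units. Exposure: 24 h. Analysis: bidirectional, DMSO baseline.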

Assay [9] concerns the target Paired box protein Pax-6 (Homo sapiens) (UniProt P26367). Nature of the assay: ATG_Pax6_CIS: Attagene CIS-FACTORIAL HepG2 Assay for human Paired Box 6 (PAX6) (AID 2282956). The settings on record: HepG2 CIS-FACTORIAL PAX6 reporter transcription, RNA readout; actives raise or lower the signal. The essentials: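 Readout: reporter transcript fluorescence after RT-PCR and capillary electrophoresis. Cells: HepG2, transiently transfected with cis-regulated MRTUs. Exposure 24 h. Gain or loss of signal fitted bidirectionally relative to DMSO.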

Assay [10] can be described thus: ATG_PXRE_CIS: Attagene CIS-FACTORIAL HepG2 Assay for human Pregnane X Receptor Element (PXRE) (AID 2282957). The settings on record: HepG2 Attagene CIS-FACTORIAL PXRE reporter, mRNA; actives raise or lower the signal. The essentials: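 Reporter transcripts under endogenous PXR-responsive cis-regulation quantified from total RNA of transfected HepG2 cells 24 h post-dosing, via RT-PCR with fluorescent primer extension and capillary electrophoresis. Gain or loss of signal fitted against DMSO baseline.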

The nature of assay [11]: ATG_Sox_CIS: Attagene CIS-FACTORIAL HepG2 Assay for human SRY-box transcription factor (SOX) (AID 2282960). The settings on record: HepG2 Attagene cis-factorial SOX reporter, mRNA; actives raise or lower the signal. The essentials:
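Using transiently transfected HepG2 cells, reporter transcription driven by cis elements was assessed 24 h after dosing. Signal was fluorescence of capillary-separated RT-PCR products, with DMSO defining baseline activity.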

Assay [12] concerns the target Transcription factor Sp1 (Homo sapiens) (UniProt P08047). Nature of the assay: ATG_Sp1_CIS: Attagene CIS-FACTORIAL HepG2 Assay for human Specificity Protein 1 (Sp1) (AID 2282961). The settings on record: HepG2 Sp1 cis-reporter transcription, actives raise or lower the signal. The gist of the method: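 After transient transfection of HepG2 cells with cis-promoter reporter units and 24 h chemical treatment, reporter transcripts were quantified by RT-PCR and capillary electrophoresis fluorescence. Gain- and loss-of-signal fitted against DMSO.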

Assay [13] can be described thus: ATG_SREBP_CIS: Attagene CIS-FACTORIAL HepG2 Assay for human Sterol Regulatory Element Binding (SREBP) (AID 2282962). The settings on record: HepG2 Attagene cis-factorial SREBP reporter, mRNA; actives raise or lower the signal. The gist of the method: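 Readout: fluorescent reporter-transcript peaks resolved by capillary electrophoresis after RT-PCR. Cells were human HepG2 carrying transfected cis-promoter reporter constructs, dosed for 24 h. Gain or loss of signal was fitted against DMSO controls.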

Assay [14] has as its target Signal transducer and activator of transcription 3 (Homo sapiens) (UniProt P40763). In words: ATG_STAT3_CIS: Attagene CIS-FACTORIAL HepG2 Assay for human Signal Transducer and Activator of Transcription 3 (STAT3) (AID 2282963). The settings on record: HepG2, Attagene cis-factorial STAT3 reporter transcription; actives raise or lower the signal. The gist of the method:
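Uses human liver HepG2 transiently carrying cis-regulated reporter transcription units. Following 24 h dosing, reporter mRNA induction was detected by RT-PCR and capillary electrophoresis, analysed bidirectionally versus DMSO.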

A short description of assay [15]: ATG_TA_CIS: Attagene CIS-FACTORIAL HepG2 Assay for human TA Basal Promoter (AID 2282964). The settings on record: HepG2 Attagene CIS-factorial TA basal promoter reporter; actives raise or lower the signal. The essentials:
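Background-control readout: TA basal promoter reporter mRNA, fitted in both directions relative to DMSO. Measured by RT-PCR and capillary electrophoresis 24 hours after treating HepG2 human liver cells transiently carrying multiplexed cis-regulated reporter constructs.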

Assay [16] addresses Hypoxia-inducible factor 1-alpha (Homo sapiens) (UniProt Q16665). Nature of the assay: ATG_HIF1a_CIS: Attagene CIS-FACTORIAL HepG2 Assay for human Hypoxia Inducible Factor 1 (HIF1A) (AID 2282951). The settings on record: HepG2 Attagene cis-factorial HIF1a reporter transcription; actives raise or lower the signal. The gist of the method: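 Endogenous-TF cis reporter readout, human HepG2 cells, 24 h incubation; mRNA detected via RT-PCR and capillary electrophoresis fluorescence; DMSO-normalised bidirectional fitting.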

Assay [17] in a line: ATG_MRE_CIS: Attagene CIS-FACTORIAL HepG2 Assay for human Metal Responsive Element (MRE) (AID 2282954). The settings on record: HepG2 MRE cis-reporter transcription, Attagene multiplex; actives raise or lower the signal. The essentials:
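Readout: capillary electrophoresis of 6-FAM-labelled, HpaI-digested RT-PCR reporter products. System: HepG2 cells carrying transient multiplexed cis reporters, dosed 24 h. Analysis: bidirectional fit, DMSO baseline.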

A short description of assay [18]: ATG_PPRE_CIS: Attagene CIS-FACTORIAL HepG2 Assay for human Peroxisome Proliferator-activated Response Element (PPRE) (AID 2282958). The settings on record: HepG2 PPRE cis-element reporter, Attagene transcription factor profiling; actives raise or lower the signal. The essentials: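 After human HepG2 hepatoma cells were transiently transfected with cis-promoter reporter constructs, they were exposed to test chemicals for 24 hours. Reporter RNA was then reverse-transcribed, PCR-amplified, FAM-labeled, HpaI-digested and quantified by capillary electrophoresis.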

Assay [19] is described as follows: ATG_RORE_CIS: Attagene CIS-FACTORIAL HepG2 Assay for human RAR-related Orphan Receptor Element (RORE) (AID 2282959). The settings on record: HepG2 Attagene cis-factorial RORE reporter, mRNA; actives raise or lower the signal. The gist of the method: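 Measured here: transcript induction of a cis-regulated reporter in HepG2 cells transiently transfected via FuGene 6. After 24 h, RNA was processed by RT-PCR and fluorescent capillary electrophoresis; DMSO defined baseline activity.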

Each structure is given as a SMILES string. Calls of active or inactive are those of the source. The calls were made as follows: active = hit-call score of the fitted dose curve at least 0.9, where 1 is the maximum; inactive = score below 0.9.

Sequence of Heat shock factor protein 1 (Homo sapiens) (Q00613 whole entry, looked up): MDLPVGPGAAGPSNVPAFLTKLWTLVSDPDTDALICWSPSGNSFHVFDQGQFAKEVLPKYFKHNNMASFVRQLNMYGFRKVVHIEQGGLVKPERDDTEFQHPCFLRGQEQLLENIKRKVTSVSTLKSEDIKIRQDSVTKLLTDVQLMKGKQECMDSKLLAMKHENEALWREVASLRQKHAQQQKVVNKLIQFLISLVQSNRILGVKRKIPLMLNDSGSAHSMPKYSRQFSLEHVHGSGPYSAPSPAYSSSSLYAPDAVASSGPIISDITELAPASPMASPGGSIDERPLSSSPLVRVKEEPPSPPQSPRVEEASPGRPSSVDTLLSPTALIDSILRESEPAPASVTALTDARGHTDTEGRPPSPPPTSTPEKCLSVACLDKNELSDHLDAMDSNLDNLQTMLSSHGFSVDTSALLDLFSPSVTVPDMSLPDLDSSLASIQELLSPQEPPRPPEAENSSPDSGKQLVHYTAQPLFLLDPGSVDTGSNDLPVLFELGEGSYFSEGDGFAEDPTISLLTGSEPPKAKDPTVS
Sequence of Signal transducer and activator of transcription 3 (Homo sapiens) (P40763 whole entry, looked up): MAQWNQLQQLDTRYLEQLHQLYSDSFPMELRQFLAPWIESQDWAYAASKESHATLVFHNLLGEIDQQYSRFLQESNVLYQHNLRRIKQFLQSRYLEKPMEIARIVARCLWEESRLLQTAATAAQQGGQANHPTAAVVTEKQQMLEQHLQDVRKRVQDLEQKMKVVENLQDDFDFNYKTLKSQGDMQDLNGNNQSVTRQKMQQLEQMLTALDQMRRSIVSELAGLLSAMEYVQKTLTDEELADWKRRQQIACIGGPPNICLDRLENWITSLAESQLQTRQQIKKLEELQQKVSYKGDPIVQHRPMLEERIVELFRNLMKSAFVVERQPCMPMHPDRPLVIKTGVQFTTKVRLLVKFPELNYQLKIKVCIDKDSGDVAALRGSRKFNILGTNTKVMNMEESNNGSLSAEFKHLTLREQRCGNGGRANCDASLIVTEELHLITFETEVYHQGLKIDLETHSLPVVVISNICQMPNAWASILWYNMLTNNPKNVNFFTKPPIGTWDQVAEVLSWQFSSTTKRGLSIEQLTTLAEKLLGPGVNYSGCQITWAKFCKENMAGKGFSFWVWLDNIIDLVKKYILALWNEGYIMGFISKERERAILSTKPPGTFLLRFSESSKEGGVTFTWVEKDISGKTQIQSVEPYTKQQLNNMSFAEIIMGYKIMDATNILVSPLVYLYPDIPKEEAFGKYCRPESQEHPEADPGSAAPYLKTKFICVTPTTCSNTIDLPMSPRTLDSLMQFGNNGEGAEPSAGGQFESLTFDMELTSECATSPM
Sequence of Transcription factor Sp1 (Homo sapiens) (P08047 whole entry, looked up): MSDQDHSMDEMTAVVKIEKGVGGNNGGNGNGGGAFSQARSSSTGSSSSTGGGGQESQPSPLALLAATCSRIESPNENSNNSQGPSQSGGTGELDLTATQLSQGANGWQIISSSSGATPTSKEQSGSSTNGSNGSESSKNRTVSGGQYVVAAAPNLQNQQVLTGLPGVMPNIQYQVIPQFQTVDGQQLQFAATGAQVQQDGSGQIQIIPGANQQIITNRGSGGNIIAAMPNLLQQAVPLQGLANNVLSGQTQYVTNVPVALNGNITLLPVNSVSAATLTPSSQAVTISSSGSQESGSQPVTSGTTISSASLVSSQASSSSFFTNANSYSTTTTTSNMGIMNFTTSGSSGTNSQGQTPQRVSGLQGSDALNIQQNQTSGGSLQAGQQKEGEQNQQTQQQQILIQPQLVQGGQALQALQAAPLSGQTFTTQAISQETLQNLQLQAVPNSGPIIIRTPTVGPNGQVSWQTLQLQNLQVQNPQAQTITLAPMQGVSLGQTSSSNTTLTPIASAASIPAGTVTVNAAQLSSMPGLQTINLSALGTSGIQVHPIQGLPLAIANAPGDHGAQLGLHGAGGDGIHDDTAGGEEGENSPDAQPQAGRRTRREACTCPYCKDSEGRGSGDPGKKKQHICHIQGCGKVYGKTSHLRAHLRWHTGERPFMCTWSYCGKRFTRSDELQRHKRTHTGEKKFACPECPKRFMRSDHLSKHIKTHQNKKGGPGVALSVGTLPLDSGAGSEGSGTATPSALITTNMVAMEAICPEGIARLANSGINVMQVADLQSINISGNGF
Sequence of Paired box protein Pax-6 (Homo sapiens) (P26367 whole entry, looked up): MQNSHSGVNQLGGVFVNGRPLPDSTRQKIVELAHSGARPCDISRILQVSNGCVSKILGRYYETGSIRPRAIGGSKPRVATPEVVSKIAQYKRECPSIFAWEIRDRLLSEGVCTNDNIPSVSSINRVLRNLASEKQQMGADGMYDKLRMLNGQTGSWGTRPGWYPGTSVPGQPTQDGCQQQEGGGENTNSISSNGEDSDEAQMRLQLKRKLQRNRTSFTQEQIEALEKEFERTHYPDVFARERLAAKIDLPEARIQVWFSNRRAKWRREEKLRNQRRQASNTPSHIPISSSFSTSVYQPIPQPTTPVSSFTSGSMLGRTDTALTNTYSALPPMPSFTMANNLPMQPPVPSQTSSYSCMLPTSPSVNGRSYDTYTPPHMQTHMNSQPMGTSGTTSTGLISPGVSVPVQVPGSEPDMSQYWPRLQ
Sequence of Hepatocyte nuclear factor 6 (Homo sapiens) (Q9UBC0 whole entry, looked up): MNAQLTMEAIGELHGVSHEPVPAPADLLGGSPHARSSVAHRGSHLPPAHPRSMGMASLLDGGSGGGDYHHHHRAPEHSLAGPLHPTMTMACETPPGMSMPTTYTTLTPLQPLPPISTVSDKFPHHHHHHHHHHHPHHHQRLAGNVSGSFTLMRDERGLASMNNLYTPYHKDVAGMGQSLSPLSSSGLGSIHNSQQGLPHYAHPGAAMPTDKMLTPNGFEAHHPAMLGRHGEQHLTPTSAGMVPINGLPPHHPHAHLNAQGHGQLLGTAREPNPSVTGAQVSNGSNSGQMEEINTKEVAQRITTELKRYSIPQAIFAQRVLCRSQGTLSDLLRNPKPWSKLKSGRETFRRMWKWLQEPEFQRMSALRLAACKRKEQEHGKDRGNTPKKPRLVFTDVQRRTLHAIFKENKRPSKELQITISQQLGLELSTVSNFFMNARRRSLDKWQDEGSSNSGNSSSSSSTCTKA
Sequence of Hypoxia-inducible factor 1-alpha (Homo sapiens) (Q16665 whole entry, looked up): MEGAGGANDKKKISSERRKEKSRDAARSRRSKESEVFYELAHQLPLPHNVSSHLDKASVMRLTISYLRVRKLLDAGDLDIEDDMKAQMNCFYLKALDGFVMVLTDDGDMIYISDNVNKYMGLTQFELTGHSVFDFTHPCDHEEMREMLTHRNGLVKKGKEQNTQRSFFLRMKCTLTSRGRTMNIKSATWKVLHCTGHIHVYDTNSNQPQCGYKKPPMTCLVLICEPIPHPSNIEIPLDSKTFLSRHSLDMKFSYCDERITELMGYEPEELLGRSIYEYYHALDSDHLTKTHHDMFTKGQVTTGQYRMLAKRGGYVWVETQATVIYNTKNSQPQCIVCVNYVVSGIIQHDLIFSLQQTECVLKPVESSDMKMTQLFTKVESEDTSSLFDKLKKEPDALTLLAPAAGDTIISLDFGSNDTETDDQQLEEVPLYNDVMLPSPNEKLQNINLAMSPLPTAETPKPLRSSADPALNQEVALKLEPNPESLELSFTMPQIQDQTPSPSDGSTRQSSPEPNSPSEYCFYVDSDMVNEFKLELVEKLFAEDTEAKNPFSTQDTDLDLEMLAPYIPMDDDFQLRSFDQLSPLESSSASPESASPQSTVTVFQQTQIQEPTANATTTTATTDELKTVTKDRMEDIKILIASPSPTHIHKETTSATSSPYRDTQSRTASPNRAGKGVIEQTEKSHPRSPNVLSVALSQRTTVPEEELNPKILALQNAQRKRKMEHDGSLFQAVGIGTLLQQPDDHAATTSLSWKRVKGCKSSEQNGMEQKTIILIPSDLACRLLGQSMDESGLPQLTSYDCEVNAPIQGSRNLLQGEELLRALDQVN

Consider `O=C(O)C(F)(F)C(F)(F)C(F)(F)C(F)(F)C(=O)O`, for which the molecule was called inactive in assay [1], in assay [2], in assay [3], in assay [4], in assay [5] and in assay [6]. The outcome in assay [7], in [8], in [9], in assay [10], in [11] and in assay [12] was inactive. The molecule was classed as inactive in assay [13], in assay [14] and in assay [15].

As for `CC1(C)CC(O)CC(C)(C)N1[O]`, the call in assay [1], in assay [3], in [4], in [5], in assay [16] and in assay [6] was inactive. Moreover, the result in [7], in [17], in [8], in assay [9], in assay [10] and in assay [18] was inactive. In addition, the call in assay [19], in [11], in assay [12], in [13], in assay [14] and in assay [15] was inactive.

Broadly, the AC50 is the concentration at which the activity in the assay is half-maximal. `C=C(C)C(=O)OCCCCCCCCCCCC`: the outcome in assay [1], in assay [2], in assay [3], in [4], in assay [16] and in [6] was inactive. The molecule was called inactive in assay [7], in assay [8], in [9], in [18], in assay [11] and in assay [12]. The call in [13], in assay [14] and in assay [15] was inactive. Moreover, the AC50 in assay [10] was 30.9 µM (active).

Regarding `N#Cc1ccc(C2CCCc3cncn32)cc1` (stereo unspecified), the result in [1], in assay [2], in assay [3], in assay [5], in [6] and in [7] was inactive. The call in [17], in [8], in assay [9], in [19], in assay [11] and in [12] was inactive. The call in assay [13], in [14] and in assay [15] was inactive. For the same molecule, the AC50 in [10] is 23.9 µM (active).

As to `CN1CCN(C)CC1`, the outcome in assay [1], in assay [2], in assay [3], in assay [5], in [16] and in assay [6] was inactive. The result in assay [7], in assay [17], in assay [9], in [10], in assay [18] and in assay [19] was inactive. The molecule was called inactive in [11], in [12], in assay [13] and in [14].

For `CCN1CN(CC)CN(CC)C1`, the AC50 is 141 µM (active) in assay [1]; 97 µM (active) in assay [2]; 146 µM (active) in assay [3]; 174 µM (active) in assay [7]; 166 µM (active) in [17]; 138 µM (active) in assay [11]. In assay [12], the AC50 is 163 µM (active). Besides, the call in [5], in assay [16], in assay [6], in [9], in assay [18] and in assay [13] was inactive. In addition, the molecule was classed as inactive in [14] and in [15].
